This is an account of results in PubChem BioAssay (EPA / NIEHS).

Calls of active or inactive are those of the source. How the source made its calls: active means hit-call score of the fitted dose curve at least 0.9, where 1 is the maximum; inactive means score below 0.9.

Read-out in the first test: matrix metalloproteinase-3 (MMP3), MMP3 (gene 4314)
Nature of the test: LTEA_HepaRG_MMP3: Life Technologies and Expression Analysis (LTEA) Assay for matrix metalloproteinase-3 (MMP3) using HepaRG (AID 2283519). To be noted: mRNA level, 48 h; actives raise or lower the signal. Put shortly: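 Differentiated human HepaRG cells, plated 48 h on collagen I, were exposed in duplicate for 48 h in serum-free induction medium to eight half-log concentrations up to 100 uM in 0.5% DMSO. MMP3 mRNA was quantified by TaqMan qRT-PCR, normalised to ACTB, GAPDH and POLR2A.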
For `CC(C)CCCCCCc1ccc(O)cc1`, the compound was classed as inactive.

For the compound `N#CSCSc1nc2ccccc2s1`, the call was inactive.

Regarding `CC(=O)S[C@@H]1CC2=CC(=O)CC[C@]2(C)[C@H]2CC[C@@]3(C)[C@@H](CC[C@@]34CCC(=O)O4)[C@H]12`, the compound was called inactive.

Take `O=C(c1ccc(O)cc1O)c1ccc(O)cc1O`: the call was inactive.

With `CCOC(=O)COc1cc(-n2ncc(C(F)(F)F)c(C)c2=O)c(F)cc1Cl`, the outcome was inactive.

`OB(O)O`: the result was inactive.

Take `CCCCOC(=O)[C@@H](C)Oc1ccc(Oc2ccc(C(F)(F)F)cn2)cc1`: the outcome was inactive.

As to `CCCN(CCC)C(=O)SCC`, the outcome was inactive.

In the case of `CCCCOC(=O)C(C)Oc1ccc(Oc2ccc(C(F)(F)F)cn2)cc1` (stereo not given), the result was inactive.

In the case of `O=C(O)C1(C(=O)Nc2ccc(Cl)cc2Cl)CC1`, the AC50 (as a rule, the concentration at which the activity in the assay is half-maximal) is 50 µM (active).

Take `COC(=O)c1ccc(I)cc1S(=O)(=O)NC(=O)Nc1nc(C)nc(OC)n1`: the compound was classed as inactive.

Take `C=CCOC(Cn1ccnc1)c1ccc(Cl)cc1Cl` (stereo not given): the AC50 was 75.2 µM (active).

Take `C#C[C@]1(O)CC[C@H]2[C@@H]3CCC4=CC(=O)CC[C@@H]4[C@H]3CC[C@@]21CC`: the compound was classed as inactive.

Turning to `C[C@]12C[C@H](O)[C@H]3[C@@H](CCC4=CC(=O)CC[C@@]43C)[C@@H]1CC[C@@H]2C(=O)CO`, the compound was classed as inactive.

As for `C#CCOC(=O)[C@@H](C)Oc1ccc(Oc2ncc(Cl)cc2F)cc1`, the outcome was inactive.

`CCCCC(CC)CN1C(=O)C2C3C=CC(C3)C2C1=O` (stereo not given): the outcome was inactive.

Take `O=C(O)c1ccccc1`: the call was inactive.

In the case of `CCN(CC)C(=O)c1cccc(C)c1`, the result was inactive.

`CCCN(CCC)c1c([N+](=O)[O-])cc(C(F)(F)F)c(N)c1[N+](=O)[O-]`: the call was inactive.

In the case of `Cc1nn(C)c(Oc2ccccc2)c1C=NOCc1ccc(C(=O)OC(C)(C)C)cc1`, the AC50 was 34.4 µM (active).

Turning to `COC(=O)c1ccccc1C(=O)O`, the compound was called inactive.

On to `CCCOC(=O)c1ccc(C(=O)OCCC)nc1`, for which the call was inactive.

Regarding `CCCOC(=O)NCCCN(C)C`, the compound was called inactive.

As to `O=C(Nc1ccc([N+](=O)[O-])cc1Cl)c1cc(Cl)ccc1O`, the AC50 was 4.24 µM (active).

In the case of `CCC(C)OC(=O)N1CCCCC1CCO` (stereo not given), the outcome was inactive.

Take `S=C([S-])NCCNC(=S)[S-].[Mn+2]`: the compound was classed as inactive.

Read-out in a further test: Paternally Expressed 10 (PEG10), PEG10 (gene 23089)
Put plainly: LTEA_HepaRG_PEG10: Life Technologies and Expression Analysis (LTEA) Assay for Paternally Expressed 10 (PEG10) using HepaRG (AID 2283520). Conditions: mRNA level, 48 h; actives raise or lower the signal. In short, it runs like this: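 HepaRG, 48 h post-plating → serum-free induction medium → 48 h chemical exposure (duplicate, 8-pt, max 100 uM, half-log, 0.5% DMSO) → lysis in RLT → TaqMan qRT-PCR for PEG10, ACTB/GAPDH/POLR2A normalisation.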
Take `CC(C)CCCCCCc1ccc(O)cc1`: the result was inactive.

Consider `N#CSCSc1nc2ccccc2s1`, for which the AC50 was 50 µM (active).

Turning to `CC(=O)S[C@@H]1CC2=CC(=O)CC[C@]2(C)[C@H]2CC[C@@]3(C)[C@@H](CC[C@@]34CCC(=O)O4)[C@H]12`, the outcome was inactive.

`O=C(c1ccc(O)cc1O)c1ccc(O)cc1O`: the result was inactive.

Take `CCOC(=O)COc1cc(-n2ncc(C(F)(F)F)c(C)c2=O)c(F)cc1Cl`: the call was inactive.

Take `OB(O)O`: the call was inactive.

In the case of `CCCCOC(=O)[C@@H](C)Oc1ccc(Oc2ccc(C(F)(F)F)cn2)cc1`, the concentration at half-maximal activity (AC50) is 5.38 µM (active).

Take `CC(C)(C)[C@@H](O)[C@@H](Cc1ccc(Cl)cc1)n1cncn1`: the compound was called inactive.

Consider `CCCN(CCC)C(=O)SCC`, for which the call was inactive.

With `CCCCOC(=O)C(C)Oc1ccc(Oc2ccc(C(F)(F)F)cn2)cc1` (stereo not given), the call was inactive.

Regarding `O=C(O)C1(C(=O)Nc2ccc(Cl)cc2Cl)CC1`, the half-maximal activity concentration (AC50) was 39.8 µM (active).

On to `COC(=O)c1ccc(I)cc1S(=O)(=O)NC(=O)Nc1nc(C)nc(OC)n1`, for which the call was inactive.

In the case of `C=CCOC(Cn1ccnc1)c1ccc(Cl)cc1Cl` (stereo not given), the AC50 was 28.4 µM (active).

On to `C#C[C@]1(O)CC[C@H]2[C@@H]3CCC4=CC(=O)CC[C@@H]4[C@H]3CC[C@@]21CC`, for which the AC50 is 2.38 µM (active).

On to `C[C@]12C[C@H](O)[C@H]3[C@@H](CCC4=CC(=O)CC[C@@]43C)[C@@H]1CC[C@@H]2C(=O)CO`, for which the compound was called inactive.

For `C#CCOC(=O)[C@@H](C)Oc1ccc(Oc2ncc(Cl)cc2F)cc1`, the compound was classed as inactive.

With `CCCCC(CC)CN1C(=O)C2C3C=CC(C3)C2C1=O` (stereo not given), the AC50 was 1.98 µM (active).

For `O=C(O)c1ccccc1`, the outcome was inactive.

In the case of `CCN(CC)C(=O)c1cccc(C)c1`, the compound was called inactive.

For `CCCN(CCC)c1c([N+](=O)[O-])cc(C(F)(F)F)c(N)c1[N+](=O)[O-]`, the half-maximal activity concentration (AC50) was 17.4 µM (active).

Turning to `Cc1nn(C)c(Oc2ccccc2)c1C=NOCc1ccc(C(=O)OC(C)(C)C)cc1`, the half-maximal activity concentration (AC50) was 1.15 µM (active).

Turning to `COC(=O)c1ccccc1C(=O)O`, the compound was called inactive.

Consider `CCCOC(=O)c1ccc(C(=O)OCCC)nc1`, for which the compound was called inactive.

For the compound `CCCOC(=O)NCCCN(C)C`, the outcome was inactive.

For `O=C(Nc1ccc([N+](=O)[O-])cc1Cl)c1cc(Cl)ccc1O`, the AC50 was 1.99 µM (active).

In the case of `CCC(C)OC(=O)N1CCCCC1CCO` (stereo not given), the compound was called inactive.

Consider `S=C([S-])NCCNC(=S)[S-].[Mn+2]`, for which the AC50 is 0.302 µM (active).

Read-out in the next test: Protein phosphatase 2A (PPP2R4), PTPA (gene 5524)
Put plainly: LTEA_HepaRG_PPP2R4: Life Technologies and Expression Analysis (LTEA) Assay for Protein phosphatase 2A (PPP2R4) using HepaRG (AID 2283522). Conditions: mRNA level, 48 h; actives raise or lower the signal. In short, it runs like this:
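Readout is PPP2R4 transcript level by microfluidic qRT-PCR after 48 h chemical treatment of human HepaRG liver cells. Concentrations spanned 100 uM downward in half-log steps; gain or loss of signal was fitted relative to DMSO.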
As for `CC(C)CCCCCCc1ccc(O)cc1`, the outcome was inactive.

Regarding `N#CSCSc1nc2ccccc2s1`, the call was inactive.

With `CC(=O)S[C@@H]1CC2=CC(=O)CC[C@]2(C)[C@H]2CC[C@@]3(C)[C@@H](CC[C@@]34CCC(=O)O4)[C@H]12`, the outcome was inactive.

As to `O=C(c1ccc(O)cc1O)c1ccc(O)cc1O`, the result was inactive.

For the compound `CCOC(=O)COc1cc(-n2ncc(C(F)(F)F)c(C)c2=O)c(F)cc1Cl`, the outcome was inactive.

Turning to `OB(O)O`, the compound was classed as inactive.

Take `CCCCOC(=O)[C@@H](C)Oc1ccc(Oc2ccc(C(F)(F)F)cn2)cc1`: the outcome was inactive.

In the case of `CC(C)(C)[C@@H](O)[C@@H](Cc1ccc(Cl)cc1)n1cncn1`, the compound was classed as inactive.

For `CCCN(CCC)C(=O)SCC`, the result was inactive.

For `CCCCOC(=O)C(C)Oc1ccc(Oc2ccc(C(F)(F)F)cn2)cc1` (stereo not given), the outcome was inactive.

In the case of `O=C(O)C1(C(=O)Nc2ccc(Cl)cc2Cl)CC1`, the half-maximal activity concentration (AC50) was 61.9 µM (active).

Turning to `COC(=O)c1ccc(I)cc1S(=O)(=O)NC(=O)Nc1nc(C)nc(OC)n1`, the result was inactive.

On to `C=CCOC(Cn1ccnc1)c1ccc(Cl)cc1Cl` (stereo not given), for which the AC50 was 87.5 µM (active).

For the compound `C#C[C@]1(O)CC[C@H]2[C@@H]3CCC4=CC(=O)CC[C@@H]4[C@H]3CC[C@@]21CC`, the compound was classed as inactive.

In the case of `C[C@]12C[C@H](O)[C@H]3[C@@H](CCC4=CC(=O)CC[C@@]43C)[C@@H]1CC[C@@H]2C(=O)CO`, the outcome was inactive.

As for `C#CCOC(=O)[C@@H](C)Oc1ccc(Oc2ncc(Cl)cc2F)cc1`, the compound was classed as inactive.

On to `CCCCC(CC)CN1C(=O)C2C3C=CC(C3)C2C1=O` (stereo not given), for which the AC50 is 50 µM (active).

In the case of `O=C(O)c1ccccc1`, the compound was classed as inactive.

Turning to `CCN(CC)C(=O)c1cccc(C)c1`, the call was inactive.

With `CCCN(CCC)c1c([N+](=O)[O-])cc(C(F)(F)F)c(N)c1[N+](=O)[O-]`, the result was inactive.

As to `Cc1nn(C)c(Oc2ccccc2)c1C=NOCc1ccc(C(=O)OC(C)(C)C)cc1`, the AC50 is 5.33 µM (active).

For the compound `COC(=O)c1ccccc1C(=O)O`, the call was inactive.

With `CCCOC(=O)c1ccc(C(=O)OCCC)nc1`, the compound was classed as inactive.

Regarding `CCCOC(=O)NCCCN(C)C`, the call was inactive.

Turning to `O=C(Nc1ccc([N+](=O)[O-])cc1Cl)c1cc(Cl)ccc1O`, the AC50 is 3.47 µM (active).

`CCC(C)OC(=O)N1CCCCC1CCO` (stereo not given): the outcome was inactive.

With `S=C([S-])NCCNC(=S)[S-].[Mn+2]`, the half-maximal activity concentration (AC50) was 5.29 µM (active).
